Measurements published in PubChem BioAssay (EPA / NIEHS).
Inconclusive results are not listed. Calls of active or inactive are those of the source. The calls were made as follows: active = hit-call score of the fitted dose curve at least 0.9, where 1 is the maximum; inconclusive = response in the unintended direction; inactive = score below 0.9.

tested on: not listed separately; assay: ACEA_AR_agonist_AUC_viability: ACEA Biosciences xCELLigence Real-Time Cell Analysis on Androgen Receptor Agonism for Viability (AID 2283775);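 as to AC50: viability read 80 hours after compound addition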
In short: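 Viability endpoint from xCELLigence impedance in 22Rv1 prostate cells at 80 h. Eight-point series, 100 uM maximum final.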

SMILES	outcome	AC50
Cc1cc(=O)[nH]c(=S)[nH]1	inactive	
CN1CCCC1=O	inactive	
Cc1oc(-c2ccccc2)nc1CCOc1cccc2c1ccn2CCC(=O)O		68.8 µM (active)
CC(C)(C)c1cc(O)c(C(C)(C)C)cc1O		66.3 µM (active)
CC=Cc1ccc(O)c(OC)c1		50 µM (active)
C=CCc1ccc(O)c(OC)c1	inactive	
CCNc1cccc(C)c1	inactive	
Nc1ccc(S(=O)(=O)c2ccc(N)cc2)cc1	inactive	
CNC(=O)[C@H]1O[C@@H](n2cnc3c(NCc4cc(Cl)ccc4OCc4cc(C)no4)ncnc32)[C@H](O)[C@@H]1N	inactive	
CCOc1ccc2c(c1)C(C)=CC(C)(C)N2		79.8 µM (active)
COC(=O)c1ccc(O)cc1	inactive	
CC1=C(/C=C/C(C)=C/C=C/C(C)=C/CO)C(C)(C)CCC1		72.2 µM (active)
O=c1c(O)c(-c2ccc(O)c(O)c2)oc2cc(O)cc(O)c12		17.8 µM (active)
COc1ccc(C)cc1N	inactive	
Cc1ccc(C)c(O)c1C	inactive	
Nc1ccccc1N	inactive	
CCCCC(CC)COC(=O)CC(C(=O)OCC(CC)CCCC)S(=O)(=O)O (stereo not drawn)		88.4 µM (active)
Nc1nc(N)c2nc(CNc3ccc(C(=O)N[C@@H](CCC(=O)O)C(=O)O)cc3)cnc2n1	inactive	
CN[C@H]1CC[C@@H](c2ccc(Cl)c(Cl)c2)c2ccc(S(N)(=O)=O)cc21		15.2 µM (active)
Cc1ccc(N(C)C)cc1	inactive	
CCCCc1ccc2c(n1)[C@@H](c1ccc(OC)cc1C[C@H](C)C(=O)O)[C@H](C(=O)O)[C@H]2c1ccc2c(c1)OCO2	inactive	

tested on: not listed separately; assay: ACEA_AR_antagonist_AUC_viability: ACEA Biosciences xCELLigence Real-Time Cell Analysis on Androgen Receptor Antagonism for Viability (AID 2283776);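 also: 22Rv1 human prostate cancer cells growing on impedance electrode plates; area under impedance growth curve at 80 h after dosing as viability; hits lower the growth signal relative to DMSO meaning cytotoxicity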
In short: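 Real-time electrical impedance tracks 22Rv1 proliferation after continuous compound exposure (top 100 uM final, 1:4 steps, 8 concentrations). The 80 h area-under-curve serves as the cytotoxicity readout relative to DMSO.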

SMILES	AC50	outcome
Cc1cc(=O)[nH]c(=S)[nH]1	9.94 µM (active)	
CN1CCCC1=O		inactive
Cc1oc(-c2ccccc2)nc1CCOc1cccc2c1ccn2CCC(=O)O	65.7 µM (active)	
CC(C)(C)c1cc(O)c(C(C)(C)C)cc1O		inactive
CC=Cc1ccc(O)c(OC)c1	19.3 µM (active)	
C=CCc1ccc(O)c(OC)c1		inactive
CCNc1cccc(C)c1		inactive
COc1cc(S(=O)(=O)O)c(C)cc1N=Nc1c(O)ccc2cc(S(=O)(=O)O)ccc12		inactive
CNC(=O)[C@H]1O[C@@H](n2cnc3c(NCc4cc(Cl)ccc4OCc4cc(C)no4)ncnc32)[C@H](O)[C@@H]1N		inactive
CCOc1ccc2c(c1)C(C)=CC(C)(C)N2	89.5 µM (active)	
COC(=O)c1ccc(O)cc1	12.7 µM (active)	
CC1=C(/C=C/C(C)=C/C=C/C(C)=C/CO)C(C)(C)CCC1	79.8 µM (active)	
Oc1ccc2ccccc2c1N=Nc1ccccc1		inactive
CCCc1cc(=O)[nH]c(=S)[nH]1		inactive
COc1ccc(C)cc1N		inactive
Cc1c(C(=O)O)c(O)cc2c1C(=O)c1c(O)c([C@@H]3O[C@H](CO)[C@@H](O)[C@H](O)[C@H]3O)c(O)c(O)c1C2=O		inactive
Cc1ccc(C)c(O)c1C		inactive
C[C@]12C=CC(=O)C=C1CC[C@@H]1[C@@H]2C(=O)C[C@@]2(C)[C@H]1CC[C@]2(O)C(=O)CO		inactive
OC[C@@H](O)[C@@H](O)[C@H](O)[C@H](O)CO		inactive
Nc1ccccc1N	24.2 µM (active)	
CCCCC(CC)COC(=O)CC(C(=O)OCC(CC)CCCC)S(=O)(=O)O (stereo not drawn)	85.2 µM (active)	
CN[C@H]1CC[C@@H](c2ccc(Cl)c(Cl)c2)c2ccc(S(N)(=O)=O)cc21	15.7 µM (active)	
Cc1ccc(N(C)C)cc1		inactive
CCCCc1ccc2c(n1)[C@@H](c1ccc(OC)cc1C[C@H](C)C(=O)O)[C@H](C(=O)O)[C@H]2c1ccc2c(c1)OCO2	19.9 µM (active)	

tested on: not listed separately; assay: ACEA_ER_AUC_viability: ACEA Biosciences xCELLigence Real-Time Cell Analysis on Estrogen Receptor Agonism for Viability (AID 2283782);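 also: hit means loss of impedance signal meaning reduced cell growth or viability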
In short: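 Continuous-exposure impedance cell analysis uses T-47D cells in charcoal-stripped serum, eight 1:4 dilutions topping at 100 uM final, biological duplicate. Area under the growth curve at 80 h is fitted against DMSO baseline.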

SMILES	outcome	AC50
Cc1cc(=O)[nH]c(=S)[nH]1	inactive	
Cc1oc(-c2ccccc2)nc1CCOc1cccc2c1ccn2CCC(=O)O	inactive	
CCNc1cccc(C)c1	inactive	
CNC(=O)[C@H]1O[C@@H](n2cnc3c(NCc4cc(Cl)ccc4OCc4cc(C)no4)ncnc32)[C@H](O)[C@@H]1N	inactive	
CCOc1ccc2c(c1)C(C)=CC(C)(C)N2	inactive	
CC1=C(/C=C/C(C)=C/C=C/C(C)=C/CO)C(C)(C)CCC1	inactive	
COc1ccc(C)cc1N	inactive	
Cc1ccc(C)c(O)c1C	inactive	
Nc1ccccc1N	inactive	
CCCCC(CC)COC(=O)CC(C(=O)OCC(CC)CCCC)S(=O)(=O)O (stereo not drawn)		67.3 µM (active)
Nc1nc(N)c2nc(CNc3ccc(C(=O)N[C@@H](CCC(=O)O)C(=O)O)cc3)cnc2n1		40.1 µM (active)
CN[C@H]1CC[C@@H](c2ccc(Cl)c(Cl)c2)c2ccc(S(N)(=O)=O)cc21		10.9 µM (active)

target: AR (gene 367) (UniProt P10275); assay: ACEA_AR_antagonist_80hr: ACEA Biosciences xCELLigence Real-Time Cell Analysis on Androgen Receptor Antagonism for Proliferation (AID 2283787);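 also: 22Rv1 human prostate cancer cells with growth followed by electrical impedance; hits lower the impedance growth signal relative to DMSO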
In short: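 Using 22Rv1 cells held in assay medium, we dosed compounds (100 uM maximum final, 1:4 serial, eight points, 0.5% DMSO at top) and recorded cell-electrode impedance; the 80 hr timepoint was analyzed against DMSO.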

Chain of AR (gene 367) (P10275 whole entry, looked up): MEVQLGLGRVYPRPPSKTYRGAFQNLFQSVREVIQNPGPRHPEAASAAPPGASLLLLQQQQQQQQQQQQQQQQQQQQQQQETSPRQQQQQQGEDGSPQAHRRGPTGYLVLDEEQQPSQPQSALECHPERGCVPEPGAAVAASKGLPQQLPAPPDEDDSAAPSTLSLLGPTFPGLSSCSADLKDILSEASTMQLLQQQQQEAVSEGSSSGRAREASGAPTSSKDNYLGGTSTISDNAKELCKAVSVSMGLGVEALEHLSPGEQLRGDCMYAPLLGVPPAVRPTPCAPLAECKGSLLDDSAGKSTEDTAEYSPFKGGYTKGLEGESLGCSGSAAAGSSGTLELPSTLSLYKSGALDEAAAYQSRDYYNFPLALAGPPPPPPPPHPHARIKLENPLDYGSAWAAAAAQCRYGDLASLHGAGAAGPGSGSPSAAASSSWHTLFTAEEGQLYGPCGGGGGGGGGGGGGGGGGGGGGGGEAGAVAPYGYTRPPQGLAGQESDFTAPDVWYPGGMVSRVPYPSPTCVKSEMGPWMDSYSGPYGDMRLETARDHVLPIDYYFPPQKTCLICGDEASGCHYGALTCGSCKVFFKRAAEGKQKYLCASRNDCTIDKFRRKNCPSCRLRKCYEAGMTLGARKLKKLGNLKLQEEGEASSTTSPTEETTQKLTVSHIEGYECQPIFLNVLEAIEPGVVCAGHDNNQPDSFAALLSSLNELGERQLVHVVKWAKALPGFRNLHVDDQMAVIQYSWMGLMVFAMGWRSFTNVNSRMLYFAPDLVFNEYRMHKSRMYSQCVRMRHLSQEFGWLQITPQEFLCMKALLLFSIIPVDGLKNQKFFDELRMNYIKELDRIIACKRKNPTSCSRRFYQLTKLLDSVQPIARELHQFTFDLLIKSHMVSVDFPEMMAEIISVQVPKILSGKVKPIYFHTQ

SMILES	outcome	AC50
CNC(=O)[C@H]1O[C@@H](n2cnc3c(NCc4cc(Cl)ccc4OCc4cc(C)no4)ncnc32)[C@H](O)[C@@H]1N	inactive	
CCOc1ccc2c(c1)C(C)=CC(C)(C)N2		72.2 µM (active)
COc1ccc(C)cc1N	inactive	
Cc1ccc(C)c(O)c1C	inactive	
CN[C@H]1CC[C@@H](c2ccc(Cl)c(Cl)c2)c2ccc(S(N)(=O)=O)cc21		13.1 µM (active)
Cc1ccc(N(C)C)cc1	inactive	
